Results reported in PubChem BioAssay (EPA / NIEHS).
Active and inactive are the calls of the source. Rule for the calls: active = hit-call score of the fitted dose curve at least 0.9, where 1 is the maximum; inactive = score below 0.9.

Columns and labels:
[1] = molecular target: Bile acid receptor (Homo sapiens) (UniProt Q96RI1); assay: ATG_IR1_CIS: Attagene CIS-FACTORIAL HepG2 Assay for human Nuclear Receptor Subfamily 1 Group H Member 4 (NR1H4), IR1 submotif (AID 2282946); details: IR1 reporter transcription, actives raise or lower the signal
Sequence of Bile acid receptor (Homo sapiens) (Q96RI1 whole entry, looked up): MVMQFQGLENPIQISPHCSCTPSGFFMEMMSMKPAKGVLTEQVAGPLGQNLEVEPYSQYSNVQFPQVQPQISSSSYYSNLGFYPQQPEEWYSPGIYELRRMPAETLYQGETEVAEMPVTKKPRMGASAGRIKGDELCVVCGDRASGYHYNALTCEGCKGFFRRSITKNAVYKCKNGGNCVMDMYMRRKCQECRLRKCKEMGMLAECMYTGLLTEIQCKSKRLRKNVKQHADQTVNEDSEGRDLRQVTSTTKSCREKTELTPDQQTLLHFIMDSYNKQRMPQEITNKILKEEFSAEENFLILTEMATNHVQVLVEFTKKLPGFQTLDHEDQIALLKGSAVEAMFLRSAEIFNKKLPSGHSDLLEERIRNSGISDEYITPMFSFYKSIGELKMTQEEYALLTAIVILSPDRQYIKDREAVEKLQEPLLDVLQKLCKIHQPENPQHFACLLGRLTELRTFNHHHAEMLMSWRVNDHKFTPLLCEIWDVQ
In short: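 Transient MRTU transfection, HepG2; 24 h dosing; RNA → RT-PCR → 6-FAM primer extension → HpaI digest → capillary electrophoresis fluorescence. Gain/loss of signal fitted relative to DMSO.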

[2] = ATG_ISRE_CIS: Attagene CIS-FACTORIAL HepG2 Assay for human Interferon Regulatory Factor 1 (IRF1) binding to an Interferon-Stimulated Response Element (ISRE) (AID 2282948); details: HepG2 ISRE cis-reporter (Attagene), mRNA transcription readout; actives raise or lower the signal
In short: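 Quantitation relies on labelled RT-PCR fragments separated by capillary electrophoresis. Human HepG2 cells bearing cis-promoter reporter constructs were treated 24 h; DMSO served as baseline for bidirectional fitting.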

[3] = ATG_M_32_CIS: Attagene CIS-FACTORIAL HepG2 Assay for M32 Transcription Factor (Internal Marker) (AID 2282949); details: HepG2 Attagene cis-factorial M32 reporter, mRNA; actives raise or lower the signal;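 note: background control marker of the multiplexed CIS panel rather than a real target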
In short: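 Internal background marker read-out: RT-PCR/capillary electrophoresis fluorescence of reporter transcripts from transiently transfected HepG2 cells after 24 h chemical exposure. Activity fitted bidirectionally relative to DMSO negative control.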

[4] = ATG_M_06_CIS: Attagene CIS-FACTORIAL HepG2 Assay for M06 Transcription Factor (Internal Marker) (AID 2282950); details: HepG2 Attagene CIS-FACTORIAL M06 internal marker reporter; actives raise or lower the signal
In short: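 Read-out is fluorescence of labelled reporter cDNA fragments resolved by capillary electrophoresis after RT-PCR. Cells: HepG2 carrying transfected cis-promoter reporter units, treated 24 h. Gain or loss of signal fitted relative to DMSO.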

[5] = molecular target: Hypoxia-inducible factor 1-alpha (Homo sapiens) (UniProt Q16665); assay: ATG_HIF1a_CIS: Attagene CIS-FACTORIAL HepG2 Assay for human Hypoxia Inducible Factor 1 (HIF1A) (AID 2282951); details: HepG2 Attagene cis-factorial HIF1a reporter transcription; actives raise or lower the signal
Sequence of Hypoxia-inducible factor 1-alpha (Homo sapiens) (Q16665 whole entry, looked up): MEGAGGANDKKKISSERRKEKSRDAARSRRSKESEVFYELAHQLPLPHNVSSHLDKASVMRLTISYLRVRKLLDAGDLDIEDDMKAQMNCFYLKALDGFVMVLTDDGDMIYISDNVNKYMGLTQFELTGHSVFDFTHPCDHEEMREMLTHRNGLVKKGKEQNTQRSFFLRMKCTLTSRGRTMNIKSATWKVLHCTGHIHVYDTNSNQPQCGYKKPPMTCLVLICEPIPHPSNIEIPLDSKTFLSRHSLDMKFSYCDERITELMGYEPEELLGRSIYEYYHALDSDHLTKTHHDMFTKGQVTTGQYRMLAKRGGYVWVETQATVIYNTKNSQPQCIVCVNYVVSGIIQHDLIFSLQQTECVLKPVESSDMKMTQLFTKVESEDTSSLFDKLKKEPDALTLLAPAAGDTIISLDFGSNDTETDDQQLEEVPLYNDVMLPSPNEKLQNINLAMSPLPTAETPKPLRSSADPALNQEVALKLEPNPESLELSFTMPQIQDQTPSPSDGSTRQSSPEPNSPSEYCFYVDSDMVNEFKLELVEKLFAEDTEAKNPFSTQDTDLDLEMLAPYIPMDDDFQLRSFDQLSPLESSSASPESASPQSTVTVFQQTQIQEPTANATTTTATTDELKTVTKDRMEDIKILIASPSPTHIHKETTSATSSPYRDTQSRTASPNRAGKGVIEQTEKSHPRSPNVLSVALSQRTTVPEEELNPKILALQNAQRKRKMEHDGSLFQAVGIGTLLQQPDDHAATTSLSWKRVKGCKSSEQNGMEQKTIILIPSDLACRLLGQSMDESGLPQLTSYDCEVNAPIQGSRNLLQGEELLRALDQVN
In short: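 In this multiplexed cell assay, HepG2 cells bearing transfected cis reporters are dosed for 24 h and reporter mRNA is read by RT-PCR plus capillary electrophoresis; signal increases and decreases are both scored against DMSO.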

[6] = molecular target: Hepatocyte nuclear factor 6 (Homo sapiens) (UniProt Q9UBC0); assay: ATG_HNF6_CIS: Attagene CIS-FACTORIAL HepG2 Assay for human Hepatocyte Nuclear Factor 6 (HNF6) (AID 2282952); details: HepG2 Attagene cis-factorial HNF6 reporter transcription; actives raise or lower the signal
Sequence of Hepatocyte nuclear factor 6 (Homo sapiens) (Q9UBC0 whole entry, looked up): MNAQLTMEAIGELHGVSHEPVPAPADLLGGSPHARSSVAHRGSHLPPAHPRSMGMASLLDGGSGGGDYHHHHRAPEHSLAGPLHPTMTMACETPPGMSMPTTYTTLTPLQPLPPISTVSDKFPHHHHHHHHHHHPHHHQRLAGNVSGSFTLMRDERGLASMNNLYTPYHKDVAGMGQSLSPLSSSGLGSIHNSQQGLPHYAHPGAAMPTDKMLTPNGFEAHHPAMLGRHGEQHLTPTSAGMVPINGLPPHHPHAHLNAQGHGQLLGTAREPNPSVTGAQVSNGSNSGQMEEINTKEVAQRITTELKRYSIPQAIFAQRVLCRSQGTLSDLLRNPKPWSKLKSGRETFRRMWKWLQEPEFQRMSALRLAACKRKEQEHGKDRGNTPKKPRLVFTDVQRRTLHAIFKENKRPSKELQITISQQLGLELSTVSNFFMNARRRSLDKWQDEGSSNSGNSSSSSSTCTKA
In short: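 Cells are HepG2 carrying transiently transfected cis-promoter reporter units. Treatment lasts 24 h, after which reporter transcripts are reverse-transcribed, amplified, FAM-labelled and sized by capillary electrophoresis. DMSO serves as baseline.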

[7] = molecular target: Heat shock factor protein 1 (Homo sapiens) (UniProt Q00613); assay: ATG_HSE_CIS: Attagene CIS-FACTORIAL HepG2 Assay for human Heat Shock Transcription Factor 1 (HSE) (AID 2282953); details: HepG2 HSE cis-reporter, Attagene RNA transcription; actives raise or lower the signal
Sequence of Heat shock factor protein 1 (Homo sapiens) (Q00613 whole entry, looked up): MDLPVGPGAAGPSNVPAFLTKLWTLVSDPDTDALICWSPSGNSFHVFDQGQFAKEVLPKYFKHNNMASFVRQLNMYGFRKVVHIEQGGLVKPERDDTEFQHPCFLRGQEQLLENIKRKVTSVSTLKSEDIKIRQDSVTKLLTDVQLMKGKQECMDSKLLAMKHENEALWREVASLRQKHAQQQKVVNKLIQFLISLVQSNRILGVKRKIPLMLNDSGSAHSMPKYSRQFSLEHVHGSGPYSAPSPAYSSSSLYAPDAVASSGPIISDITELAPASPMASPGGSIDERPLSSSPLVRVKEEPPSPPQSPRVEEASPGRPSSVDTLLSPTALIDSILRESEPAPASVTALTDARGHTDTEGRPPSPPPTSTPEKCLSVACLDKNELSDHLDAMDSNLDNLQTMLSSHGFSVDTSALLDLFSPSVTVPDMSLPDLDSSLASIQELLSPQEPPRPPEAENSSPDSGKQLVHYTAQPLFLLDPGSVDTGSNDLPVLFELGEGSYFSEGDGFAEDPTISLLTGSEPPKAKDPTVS
In short: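 HepG2, transient MRTU transfection, cis-promoter reporters (endogenous TF activity). 24 h compound. RNA → oligo(dT) RT → PCR → 6-FAM primer extension → HpaI cut → CE. Bidirectional fit vs DMSO.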

[8] = ATG_MRE_CIS: Attagene CIS-FACTORIAL HepG2 Assay for human Metal Responsive Element (MRE) (AID 2282954); details: HepG2 MRE cis-reporter transcription, Attagene multiplex; actives raise or lower the signal
In short: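 HepG2 cells transiently transfected with multiple cis-element reporter units measure endogenous MTF1-driven transcription. After 24 h compound exposure, reporter mRNA is quantified by RT-PCR with 6-FAM labelling, HpaI digestion and capillary electrophoresis; bidirectional fits versus DMSO.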

[9] = ATG_GRE_CIS: Attagene CIS-FACTORIAL HepG2 Assay for human Glucocorticoid Response Elements (GRE) (AID 2282947); details: HepG2 GRE cis-reporter, Attagene multiplex mRNA; actives raise or lower the signal
In short: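 HepG2 cells transiently transfected with multiple cis-promoter reporter units measure endogenous TF activity; 24 h compound exposure. Reporter mRNA quantified by RT-PCR, FAM labelling, HpaI digestion and capillary electrophoresis; bidirectional fit vs DMSO baseline.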

[10] = ATG_PBREM_CIS: Attagene CIS-FACTORIAL HepG2 Assay for human Phenobarbital-responsive Enhancer Module (PBREM) (AID 2282955); details: HepG2 PBREM cis-reporter, Attagene multiplexed transcription; actives raise or lower the signal
In short: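 After a 24 h incubation with test chemical, transfected HepG2 cells yield total RNA; reporter-specific RT-PCR products are fluorescently labelled, HpaI-digested and resolved by capillary electrophoresis against ROX size standards.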

| SMILES | outcome [1] | outcome [2] | outcome [3] | outcome [4] | outcome [5] | outcome [6] | outcome [7] | outcome [8] | outcome [9] | AC50 [10] | outcome [10] | AC50 [7] | AC50 [2] | AC50 [5] | AC50 [8] |
| --- | --- | --- | --- | --- | --- | --- | --- | --- | --- | --- | --- | --- | --- | --- | --- |
| Nc1cccc(C(F)(F)F)c1 | inactive | inactive | inactive | inactive | inactive | inactive | inactive | inactive |  |  |  |  |  |  |  |
| Cc1oncc1C(=O)Nc1ccc(C(F)(F)F)cc1 | inactive | inactive | inactive | inactive |  | inactive | inactive | inactive | inactive | 143 µM (active) |  |  |  |  |  |
| CCCC(=O)OCc1ccccc1 | inactive | inactive | inactive | inactive | inactive | inactive | inactive | inactive |  |  |  |  |  |  |  |
| NC(=O)N=NC(N)=O | inactive | inactive | inactive | inactive |  | inactive |  |  | inactive |  | inactive |  |  |  |  |
| CCCCCCCCCCCCCCCC[n+]1ccccc1 | inactive |  | inactive | inactive | inactive | inactive |  | inactive | inactive |  |  |  |  |  |  |
| Clc1nc2ccccc2s1 | inactive | inactive | inactive | inactive |  | inactive |  | inactive | inactive |  |  |  |  |  |  |
| CC(C)=CCC/C(C)=C\C#N | inactive |  | inactive | inactive | inactive | inactive | inactive | inactive | inactive |  | inactive |  |  |  |  |
| CCCCCCCCO[C@@H]1O[C@H](CO)[C@@H](O)[C@H](O)[C@H]1O | inactive | inactive | inactive | inactive |  | inactive | inactive | inactive | inactive |  |  |  |  |  |  |
| C=C(C)CCO | inactive |  | inactive | inactive | inactive | inactive | inactive | inactive | inactive |  |  |  |  |  |  |
| c1ccc(CCCc2ccncc2)cc1 | inactive |  | inactive | inactive | inactive | inactive |  | inactive | inactive |  |  | 144 µM (active) |  |  |  |
| COCCCOCCCOC | inactive | inactive | inactive | inactive | inactive | inactive | inactive | inactive |  |  | inactive |  |  |  |  |
| COC(=O)/C=C/C(C)=C\C=C\C(C)=C\C=C\C=C(C)\C=C\C=C(C)\C=C\C(=O)O | inactive | inactive | inactive | inactive |  | inactive | inactive | inactive | inactive |  | inactive |  |  |  |  |
| O=C(c1ccc(O)cc1)c1ccc(O)cc1O | inactive | inactive | inactive | inactive |  | inactive | inactive | inactive | inactive |  | inactive |  |  |  |  |
| Nc1nc2ccccc2[nH]1 | inactive |  | inactive | inactive | inactive | inactive | inactive | inactive | inactive |  | inactive |  |  |  |  |
| CCC(Cc1ccccc1)(C(=O)c1ccc(N2CCOCC2)cc1)N(C)C (stereo not given) | inactive |  | inactive | inactive |  | inactive |  |  |  |  |  | 65.9 µM (active) | 27.2 µM (active) | 22.9 µM (active) |  |
| CC(=O)c1ccc[nH]1 | inactive | inactive | inactive | inactive |  | inactive | inactive | inactive | inactive |  |  |  |  |  |  |
| CC(C)c1ccc2c(c1)CC[C@H]1[C@](C)(CN)CCC[C@]21C | inactive | inactive | inactive | inactive |  | inactive |  |  | inactive |  |  | 6.29 µM (active) |  |  | 5.77 µM (active) |
| COC(F)(F)C(F)(C(F)(F)F)C(F)(F)F | inactive |  | inactive | inactive | inactive | inactive | inactive | inactive | inactive |  | inactive |  |  |  |  |
| CC(C)=CC1CC(C)CCO1 (stereo not given) | inactive |  | inactive | inactive | inactive | inactive | inactive | inactive | inactive |  |  |  |  |  |  |
| Cc1ccc(C2OC[C@@H]3OC(c4ccc(C)cc4)O[C@H]([C@H](O)CO)[C@@H]3O2)cc1 (stereo not given in full) | inactive | inactive | inactive | inactive |  | inactive | inactive | inactive | inactive |  |  |  |  |  |  |
| Cc1ccc2oc(=O)ccc2c1 | inactive |  | inactive | inactive | inactive | inactive | inactive |  | inactive |  | inactive |  |  |  |  |
| CCCCOCCOC(=O)COc1nc(Cl)c(Cl)cc1Cl | inactive |  | inactive | inactive | inactive | inactive | inactive |  | inactive |  |  |  |  |  |  |
| C1CN(SSN2CCOCC2)CCO1 | inactive | inactive | inactive | inactive |  | inactive |  | inactive | inactive |  |  | 44.4 µM (active) |  |  |  |
| CCCCCCCC[N+](C)(CCCCCCCC)CCCCCCCC | inactive | inactive | inactive | inactive |  | inactive | inactive |  | inactive |  | inactive |  |  |  | 2.15 µM (active) |
